# From PubChem BioAssay (NCATS)
# Records with an inconclusive call do not appear. A number with no mark means an inactive call. Calls of active or inactive are those of the source. Calls follow the shape of the dose curve; as a rule, active = well fitted curve in the direction sought with a large enough effect; inconclusive = small, poorly fitted or top-dose-only effect, or another doubt; inactive = no such curve, though single readings can be large; an effect the other way counts as inactive or inconclusive.
# Columns and labels:
# [1] = system: Zika virus NS2B-NS3 protease (unlinked complex); assay: Primary screen GU Rhodamine qHTS for Zika virus inhibitors: Unlinked NS2B-NS3 protease assay (AID 1347159); also: nearly all actives have a fitted effect of over 60% in size; also: potency is read from the fitted curve at half-maximal effect; as to activity change, negative = inhibition: % is scaled to controls: 0 for no effect and ±100 for the full control effect
# Summary of the method: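 Buffer 10 mM Tris-HCl pH 8.0, 0.01% Tween 20. Unlinked protease 25 nM; compound preincubation 15 min, RT, protected from light. Substrate Rhod110, 1.5 microM; ~15% conversion in 15 min.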
# [2] = Confirmatory screen GU Rhodamine qHTS for Zika virus inhibitors qHTS (AID 1347157); also: potency is read from the fitted curve at half-maximal effect; nearly all actives have a fitted effect of over 70% in size
# Summary of the method: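 Compounds, tested up to 114 microM, were incubated for 15 minutes with 25 nM unlinked NS2B-NS3 protease at pH 8.0. Cleavage of 1.5 microM Rhodamine110 substrate was then followed by fluorescence for 15 minutes.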
# [3] = Confirmatory screen NINDS Rhodamine qHTS for Zika virus inhibitors (AID 1347161); also: potency is read from the fitted curve at half-maximal effect; nearly all actives have a fitted effect of over 60% in size
# Summary of the method: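 Enzyme (25 nM, linked NS2B-NS3) was preincubated 15 min with compound in 10 mM Tris-HCl pH 8.0, 0.01% Tween 20. Rhodamine110 substrate (1.5 microM) was then added and fluorescence read at start and after 15 min.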
# [4] = Vero cells viability qHTS for Zika virus inhibitors (AID 1347167); also: % is scaled to controls: 0 for no effect and ±100 for the full control effect
# Summary of the method: (§1)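 qHTS titration; 24-48 h compound exposure, 37 degrees C/5% CO2; DMEM, 4% FBS; CellTiter Glo ATP luminescence.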
# [5] = HepG2 cells viability qHTS for Zika virus inhibitors (AID 1347168); also: % is scaled to controls: 0 for no effect and ±100 for the full control effect
# Summary of the method: as §1
# [6] = Tertiary RLuc qRT-PCR qHTS assay for Zika virus inhibitors (AID 1347169); also: nearly all actives have a fitted effect of over 55% in size; also: potency is read from the fitted curve at half-maximal effect; as to activity change, negative = inhibition: top concentration of the series differs between compounds; % is scaled to controls: 0 for no effect and ±100 for the full control effect
# Summary of the method: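 Vero cells (1,000/well) infected with recombinant ZIKV-RLuc (Cambodian) at MOI 1-2 after compound addition, 48-72 hrs at 37 degrees C. Live-cell Renilla luciferase substrate added; luminescence read after 1-1.5 hrs.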
# [7] = system: Zika virus NS2B-NS3 protease (linked construct); assay: Primary screen NINDS Rhodamine qHTS for Zika virus inhibitors (AID 1347160); also: nearly all actives have a fitted effect of over 55% in size; also: potency is read from the fitted curve at half-maximal effect
# Summary of the method: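 Aprotinin served as in-plate control. Conditions: 25 nM linked NS2B-NS3, pH 8.0 Tris buffer, titrated compounds, 15 min preincubation and 15 min reaction with 1.5 microM Rhod110 substrate at room temperature.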
# [8] = ZIKV-mCherry secondary qHTS for Zika virus inhibitors (AID 1347158); also: potency is read from the fitted curve at half-maximal effect; as to activity change, negative = inhibition: top concentration of the series differs between compounds
# Summary of the method: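 Read-out is percent infection: mCherry-positive Vero cells (nuclear-proximal intensity >450 RFU, 3 SD above negative controls) counted by high-content imaging of Hoechst-stained, PFA-fixed wells after 48-72 h with ZIKV-mCherry at MOI 1 and compound.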
smiles,measurement,setting,value
CCc1ccccc1OC[C@@H](O)CN[C@H]1CCCc2ccccc21,Potency,[1],inactive
CC(O)(C(=O)O)C1CCC2(C)C1CCC1(C)C2CCC2C3(C)CCC(O)C(C)(COC4OC(CO)C(O)C(O)C4O)C3CCC21C (stereo not drawn),Potency,[2],13.1 µM (active)
same,Potency,[1],7.94 µM (active)
same,Potency,[3],13.1 µM (active)
same,outcome,[4],inactive
same,outcome,[5],inactive
same,Potency,[6],inactive
Cc1noc(-c2ccc(-c3ccc(CC(=O)O)cc3)cc2)c1NC(=O)O[C@H](C)c1ccccc1Cl,Potency,[2],5.55 µM (active)
same,Potency,[1],3.16 µM (active)
same,Potency,[7],4.47 µM (active)
same,Potency,[3],4.94 µM (active)
same,outcome,[5],inactive
same,Potency,[6],14.7 µM (active)
Cc1cc(OCCCS(C)(=O)=O)cc(C)c1-c1cccc(COc2ccc3c(c2)OCC3CC(=O)O)c1 (stereo not drawn),Potency,[2],8.79 µM (active)
same,Potency,[1],12.6 µM (active)
same,Potency,[7],inactive
same,Potency,[3],7.84 µM (active)
O=C(Nc1ccc(/C=C/c2ccc(NC(=O)c3cc(S(=O)(=O)O)c4cccnc4c3O)cc2S(=O)(=O)O)c(S(=O)(=O)O)c1)c1cc(S(=O)(=O)O)c2cccnc2c1O,Potency,[2],2.82 µM (active)
same,Potency,[8],inactive
same,Potency,[3],2.51 µM (active)
same,"activity change, negative = inhibition",[6],59.5% [at 5.25 µM]
CC(C)C[C@H](C(=O)O)c1cc(-c2ccc(C(F)(F)F)cc2)cc(-c2ccc(C(F)(F)F)cc2)c1,Potency,[2],3.12 µM (active)
same,Potency,[7],3.55 µM (active)
same,Potency,[3],3.5 µM (active)
same,outcome,[5],inactive
same,Potency,[6],9.3 µM (active)
O=C(O)CSc1cc(NS(=O)(=O)c2ccc(Br)cc2)c2ccccc2c1O,Potency,[1],3.16 µM (active)
C=C1CCC2C(C)(C)CCCC2(C)C1CC/C(C)=C\CO (stereo not drawn),Potency,[1],17.8 µM (active)
CC1(C)CCC(C)(C)c2cc(C#Cc3ccc(C(=O)O)cc3)ccc21,Potency,[1],1.58 µM (active)
O=C(O)c1cc(N(Cc2ccc(C3CCCCC3)cc2)C(=O)c2ccc(Oc3ccccc3)cc2)ccc1O,Potency,[2],1.75 µM (active)
same,Potency,[1],1.26 µM (active)
same,Potency,[7],2.82 µM (active)
same,Potency,[3],1.97 µM (active)
same,outcome,[4],inactive
same,outcome,[5],inactive
COc1ccc2nccc(C(=O)CC[C@@H]3CCN(CC#Cc4cc(F)cc(F)c4F)C[C@@H]3C(=O)O)c2c1,Potency,[2],39.3 µM (active)
same,Potency,[1],25.1 µM (active)
same,Potency,[7],inactive
same,Potency,[3],44.1 µM (active)
same,Potency,[6],inactive
O=C(O)c1cccc(-c2ccc(-c3cn(C(=O)N4CCCCC4Cc4ccccc4)nn3)cc2)c1 (stereo not drawn),Potency,[2],4.41 µM (active)
same,Potency,[1],3.98 µM (active)
same,Potency,[7],3.98 µM (active)
same,Potency,[3],3.5 µM (active)
same,outcome,[4],inactive
same,outcome,[5],inactive
same,Potency,[6],2.62 µM (active)
Cc1cc(C)c2c(c1)C(N(Cc1cc(C(F)(F)F)cc(C(F)(F)F)c1)c1nnn(C)n1)CCCN2CC1CCC(C(=O)O)CC1 (stereo not drawn),Potency,[2],8.79 µM (active)
same,Potency,[8],inactive
same,Potency,[1],3.16 µM (active)
same,Potency,[7],3.55 µM (active)
same,Potency,[3],4.94 µM (active)
same,outcome,[4],inactive
same,outcome,[5],inactive
same,Potency,[6],16.5 µM (active)
COc1cc2c(c(OC)c1CC=C(C)C)C[C@H](c1ccc(O)c(CC=C(C)C)c1O)CO2,Potency,[1],17.8 µM (active)
C=C1CCC[C@]2(C)CC/C(=C(/CO)C(=O)OC)C[C@@H]12,Potency,[1],20 µM (active)
N#Cc1ccc(N2N=C3c4ccc(C(=O)O)cc4CC[C@@H]3[C@@H]2C2CCCC2)cc1Cl,Potency,[2],2.21 µM (active)
same,Potency,[8],2.51 µM (active)
same,Potency,[1],1.41 µM (active)
same,Potency,[7],2 µM (active)
same,Potency,[3],1.75 µM (active)
same,outcome,[4],inactive
same,outcome,[5],inactive
same,Potency,[6],14.7 µM (active)
CCNC1(C(N)=O)CN(c2nc(C)nc3c(-c4ccc(Cl)cc4)c(-c4ccccc4Cl)nn23)C1,Potency,[1],inactive
O=S(=O)(Nc1cc(Cl)c(Oc2cnc3ccccc3c2)c(Cl)c1)c1ccc(Cl)cc1Cl,Potency,[2],1.75 µM (active)
same,Potency,[1],1.78 µM (active)
same,Potency,[7],3.98 µM (active)
same,Potency,[3],2.21 µM (active)
same,outcome,[5],inactive
same,Potency,[6],9.3 µM (active)
Cc1csc2c(N[C@@H](C)CN3CCN(S(=O)(=O)c4ccc(Cl)c(Cl)c4)CC3)ncnc12,Potency,[1],inactive
Cc1c(OCc2cccc(-c3ccc(C(=O)O)cc3)c2)cc2c(c1C)C(=O)C(C1CCCC1)C2 (stereo not drawn),Potency,[1],1.78 µM (active)
CC[C@H]1OC(=O)[C@H](C)[C@@H](O[C@H]2C[C@@](C)(OC)[C@@H](O)[C@H](C)O2)[C@H](C)[C@@H](O[C@H]2O[C@H](C)C[C@H](N(C)C)[C@H]2O)[C@](C)(O)C[C@@H](C)C(=O)[C@H](C)[C@@H](O)[C@]1(C)O,Potency,[1],inactive
CC[C@@H](Nc1c(Nc2cccc(C(=O)N(C)C)c2O)c(=O)c1=O)c1cc(C(C)C)co1,Potency,[1],22.4 µM (active)
COC(=O)c1ccc2c(c1)nc(NC(=O)c1ccccc1)n2CCCc1ccccc1,Potency,[1],inactive
COc1ccc(C2=NC(c3ccc(Cl)cc3)C(c3ccc(Cl)cc3)N2C(=O)N2CCNC(=O)C2)c(OC(C)C)c1 (stereo not drawn),Potency,[1],inactive
COc1ccnc(CS(=O)c2nc3cc(OC(F)F)ccc3[nH]2)c1OC (stereo not drawn),Potency,[1],inactive
CC1(CO)CC(O)[C@]2(C(=O)O)CCC34CC3(C=CC3[C@]5(C)C(CC[C@]34C)C(C)(CO)[C@@H](O)[C@H](O)[C@@H]5O)C2C1 (stereo partly drawn),Potency,[1],inactive
CC(=O)OC1CCC2(C)C(CCC3(C)C2CC=C2C4C(C)C(C)CCC4(C)CCC23C)C1(C)C(=O)O (stereo not drawn),Potency,[1],3.98 µM (active)
Cc1cc(NC(=O)NCCN2CCC(O)(Cc3ccccc3)CC2)c2ccccc2n1,Potency,[1],inactive
O=C(Nc1ccc(Cl)cc1)Nc1cccc(-c2cccc(N3CCCC3)n2)c1,Potency,[1],inactive
CC12CCC3C1C(c1c(cc(O)c(C(=O)c4ccccc4)c1O)O2)C3(C)C (stereo not drawn),Potency,[1],8.91 µM (active)
C=C1C(=O)OC2/C=C(\CO)CC/C=C(\C=O)C(OC)C(OC(=O)C(C)CC)C12 (stereo not drawn),Potency,[1],inactive
COc1ccc(S(=O)(=O)Nc2cc(Cl)cc(Cl)c2OC)cc1N1CCNCC1,Potency,[1],inactive
C=C[C@@]1(C)CCC2C(=CCC3[C@]2(C)CCC[C@@]3(C)C(=O)O)C1 (stereo partly drawn),Potency,[1],22.4 µM (active)
CC(OC1OCCN(Cc2n[nH]c(=O)[nH]2)C1c1ccc(F)cc1)c1cc(C(F)(F)F)cc(C(F)(F)F)c1 (stereo not drawn),Potency,[1],44.7 µM (active)
CC(=O)O[C@@H]1C[C@@]2(C)C(CC[C@]3(C)C2CC=C2C4CC(C)(C)CC[C@]4(C(=O)O)CC[C@]23C)C(C)(C)[C@H]1O (stereo partly drawn),Potency,[1],7.08 µM (active)
CNC(=O)[C@@H](c1ccccc1)N1CCc2cc(OC)c(OC)cc2[C@@H]1CCc1ccc(C(F)(F)F)cc1,Potency,[1],inactive
C=C1/C(=C/C=C2\CCC[C@]3(C)[C@@H]([C@H](C)/C=C/[C@H](O)C4CC4)CC[C@@H]23)C[C@@H](O)C[C@@H]1O,Potency,[1],50.1 µM (active)
C=CC(C)(C)C12CC3C(=O)N4C(CC5(C(C)(C)C=C)c6ccccc6NC45)C(=O)N3C1Nc1ccccc12 (stereo not drawn),Potency,[1],inactive
CNc1nc(NCc2ccc(NS(C)(=O)=O)cc2Cl)cc(-c2ccccn2)n1,Potency,[1],inactive
Cn1cc(C2=C(c3coc4ccccc34)C(=O)NC2=O)c2cc(Br)ccc21,Potency,[1],25.1 µM (active)
COc1cc(CCc2ccc(OCC=C(C)C)cc2)cc(OC)c1OC,Potency,[1],inactive
C=CC(=O)N1CCCN(c2cc(NCCC(=O)O)nc(-c3ccccn3)n2)CC1,Potency,[1],inactive
O=C(Nc1ccn(Cc2ccc(O)cc2C(F)(F)F)n1)c1c(F)cccc1F,Potency,[1],inactive
Fc1ccc2[nH]ccc2c1-c1nc(N2CCOCC2)c2sc(CN3CCN(CC4CC4)CC3)cc2n1,Potency,[1],inactive
C/C=C(/C)C(=O)O[C@H]1[C@H](OC(=O)/C(C)=C\C)[C@@]23C(CC1(C)C)[C@]1(CCC4[C@@]5(C)CC[C@H](O[C@@H]6O[C@H](C(=O)O)[C@@H](O)[C@H](O[C@@H]7O[C@H](CO)[C@H](O)[C@H](O)[C@H]7O[C@@H]7O[C@@H](C)[C@H](O)[C@@H](O)[C@H]7O[C@@H]7OC[C@@H](O)[C@H](O)[C@H]7O)[C@H]6O[C@@H]6O[C@H](CO)[C@H](O)[C@H](O)[C@H]6O)C(C)(C)C5CC[C@@]4(C)[C@]1(C)C[C@H]2O)O[C@H]3O (stereo partly drawn),Potency,[1],3.98 µM (active)
Fc1ccc(-n2cc(CCCCN3CCC4(CC3)OCc3ccccc34)c3ccccc32)cc1,Potency,[1],inactive
C=CC(C)(C)c1[nH]c2ccccc2c1C[C@@H]1NC(=O)[C@H](C)NC1=O,Potency,[1],inactive
CCCCc1ccc(NS(=O)(=O)c2ccc(F)cc2)cc1,Potency,[1],50.1 µM (active)
Cc1ccc(-c2c(C(=O)CCl)n(CCCO)c3ncnc(N)c23)cc1,Potency,[1],inactive
CC(=O)O[C@H]1[C@H](O)C[C@@]2(C)C(CC[C@]3(C)C2CC=C2C4CC(C)(C)CC[C@]4(C(=O)O)CC[C@]23C)C1(C)C (stereo partly drawn),Potency,[1],7.94 µM (active)
Cc1cccc(-c2[nH]ncc2-c2ccc(F)c(-c3cnn(CCO)c3)c2)n1,Potency,[1],inactive
C[C@@]12C(=O)N(c3ccc(C(=O)Nc4cccc5cccnc45)cc3)C(=O)[C@@H]1[C@@H]1C=C[C@H]2C1,Potency,[1],inactive
CC(=O)O[C@H]1C[C@@](O)(C(C)C)[C@@H]2[C@@H](OC(=O)c3ccc(O)cc3)CC(C)=CC[C@@]12C,Potency,[1],inactive
Cn1ncc(Cl)c1-c1cc(C(=O)NC(CN)Cc2ccc(F)c(F)c2)oc1Cl (stereo not drawn),Potency,[1],inactive
C=C(C=O)[C@]1(O)C[C@@]2(C)C(=CC1=O)C=C[C@H](OC(=O)/C=C/C=C/[C@H](C)CC)[C@@H]2C,Potency,[1],8.91 µM (active)
Cc1sc2c(c1C)C(c1ccc(Cl)cc1)=N[C@@H](CC(=O)Nc1ccc(OCCOCCOCCOCCNc3cccc4c3C(=O)N(C3CCC(=O)NC3=O)C4=O)cc1)c1nnc(C)n1-2 (stereo partly drawn),Potency,[1],inactive
c1ccc(-c2cnn3cc(-c4ccc(OCCN5CCOCC5)cc4)cnc23)cc1,Potency,[1],inactive
CCn1c(-c2nonc2N)nc2c(C#CC(C)(C)O)ncc(OCC3CCCNC3)c21 (stereo not drawn),Potency,[7],inactive
CC(C)n1c(=O)c(C(=O)NC2CC3CCC(C2)N3C[C@@H](O)CN(C)S(C)(=O)=O)cc2ccccc21 (stereo partly drawn),Potency,[1],inactive
same,Potency,[7],inactive
CCOc1ccc(Cc2nc(-c3c(C)nc4ccccn34)cs2)cc1,Potency,[1],inactive
same,Potency,[7],inactive
CCNc1nc(Nc2cc(F)c(C(=O)N3CCOCC3)cc2OC)ncc1C(F)(F)F,Potency,[1],inactive
same,Potency,[7],inactive
